Consider seven compounds from PubChem BioAssay (EPA / NIEHS).

The structures appear in SMILES notation. Several values for one entry are separate records, joined by “and”; a condition that tells them apart may be missing. Equal entries are not always repeated. Activity calls are given as the source filed them. Rule for the calls: active = hit-call score of the fitted dose curve at least 0.9, where 1 is the maximum; inactive = score below 0.9.

What is called AC50 is the midpoint of the concentration-response curve, whichever way the signal moves.

Read-out in the first experiment: Secreted IgG (sIgG), gene 3500
Kind of experiment: BSK_BT_sIgG: BioMAP Diversity Plus: BT Assay for Secreted IgG (sIgG) Biomarker Activity (AID 2284226). Particulars: primary human B cells with PBMC. In a few lines:
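Read-out: ELISA for secreted IgG after 24 h of chemical exposure in a B cell plus PBMC co-culture. Values reflect upward-direction fitting against DMSO negative controls.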
With `CCCCCCCCCCCCCC[N+](C)(C)C`, the AC50 is 45.3 nM (active).

For the compound `NCC(F)(F)C(F)(F)C(F)(F)C(F)(F)C(F)(F)C(F)(F)C(F)(F)F`, the outcome was inactive.

As to `C=C(C)C(=O)OCCC(F)(F)C(F)(F)C(F)(F)C(F)(F)C(F)(F)C(F)(F)F`, the result was inactive.

As for `C[C@@H]1C[C@H]2[C@@H]3CCC4=CC(=O)C=C[C@]4(C)[C@@]3(F)[C@@H](O)C[C@]2(C)[C@@]1(O)C(=O)COP(=O)(O)O`, the outcome was inactive.

For the compound `OCCC(F)(F)C(F)(F)C(F)(F)C(F)(F)C(F)(F)C(F)(F)F`, the result was inactive.

As to `OCCC(F)(F)C(F)(F)C(F)(F)C(F)(F)C(F)(F)C(F)(F)C(F)(F)C(F)(F)F`, the AC50 was 50.6 µM (active) and 53.6 µM (active).

Read-out in a further experiment: not listed separately
Kind of experiment: BSK_BT_Bcell_Proliferation: Viability Assessment in the BioMAP Diversity Plus: BT Assay for B cell Proliferation (AID 2284227). Conditions: primary human B cells with PBMC. Summed up: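 Human B cell/PBMC co-culture; test chemical added; 72 h; TCA fix (10%), 0.1% SRB stain, A560 for total protein as a proliferation read-out; positive-direction fit vs DMSO baseline.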
Consider `CCCCCCCCCCCCCC[N+](C)(C)C`, for which the AC50 was 2.81 µM (active).

`NCC(F)(F)C(F)(F)C(F)(F)C(F)(F)C(F)(F)C(F)(F)C(F)(F)F`: the result was inactive.

`FC(F)(I)C(F)(F)C(F)(F)C(F)(F)C(F)(F)C(F)(F)I`: the AC50 is 20.6 µM (active) [middle of 5 runs].

Take `C=C(C)C(=O)OCCC(F)(F)C(F)(F)C(F)(F)C(F)(F)C(F)(F)C(F)(F)F`: the outcome was inactive.

As to `C[C@@H]1C[C@H]2[C@@H]3CCC4=CC(=O)C=C[C@]4(C)[C@@]3(F)[C@@H](O)C[C@]2(C)[C@@]1(O)C(=O)COP(=O)(O)O`, the result was inactive.

As for `OCCC(F)(F)C(F)(F)C(F)(F)C(F)(F)C(F)(F)C(F)(F)F`, the outcome was inactive.

Turning to `OCCC(F)(F)C(F)(F)C(F)(F)C(F)(F)C(F)(F)C(F)(F)C(F)(F)C(F)(F)F`, the AC50 is 45.1 µM (active) and 45.8 µM (active).
